The record followed here is PubChem BioAssay.

Calls of active or inactive are those of the source.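 The calls were made as follows, unless noted: active = inhibition above 20% together with a positive visual image hit; inconclusive = visual image hit but inhibition not above 20%; inactive = no visual image hit.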

Experiment [1] can be described thus: inhibitors of TNFa-induced NFkB p65 translocation, primary screen, imaging, HUVEC, MLSMR starter and 10KST1 sets (AID 438).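 Also: compound added about 3h40 before a 20 min TNFalpha stimulation.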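 As to inhibition: signal is the nuclear over cytoplasmic p65 intensity ratio per well.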 As to conditions: HUVEC TNFa-induced p65 nuclear translocation; cell count: measured here: nuclei count (cytotoxicity indicator), at 2.08 µM; inhibition: at 2 µM, stronger effect = higher value, 0% TNFa-plus-vehicle, 100% no-TNFa wells.
The nature of experiment [2]: inhibitors of mutant huntingtin aggregation, primary screen, imaging, exon1htt(103Q)mCFP cells, high-content imaging (AID 483;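 active = visual image review flags a hit and inhibition of aggregation exceeds 20%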;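 also: compound exposure lasted 3 days before fixation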;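 as to nuclei count: percent of the per-plate median nuclei count of sample wells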). As to conditions: exon1htt(103Q)mCFP cell line, aggregate imaging, at 2 µM; inhibition of aggregation: stronger effect = higher value; nuclei count: measured here: cell count, toxicity.
Experiment [3] can be described thus: inhibitors of E-selectin induction by TNFa, primary screen, imaging, HUVEC, immunofluorescence, MLSMR starter and 10KST1 sets (AID 487;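 active = visually confirmed hit in the image check and inhibition above 20%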;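 as to inhibition: signal is fraction of cell area covered by stained E-selectin grains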;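 as to nuclei count: 100% = median nuclei count of all wells on the same plate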). As to conditions: HUVEC TNFalpha-induced E-selectin immunofluorescence imaging, at 2 µM; inhibition: stronger effect = higher value; nuclei count: measured here: cell number, toxicity.
Experiment [4] concerns the target Voltage-gated potassium channel subunit beta-2 (Rattus norvegicus) (UniProt P62483). The experiment is described as follows: KvBeta enzyme negative modulators, primary screen, biochemical, NADPH fluorescence (AID 622;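 active = fluorescence slope higher than the sample average by over 3 SD, cut at about -0.22 in these data, passing the limit was not always enough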;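 also: slope of raw intensity against log time taken from 70 to 1610 s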). As to conditions: recombinant KvBeta, 4-cyanobenzaldehyde reduction, at 10 µM, stronger effect = higher value.
The target is the same in experiment [5]. Kind of experiment: KvBeta positive modulators, primary screen, biochemical, NADPH fluorescence (AID 623;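 active = NADPH fluorescence slope more negative than the mean of all samples by about 3 SD, 99.7% confidence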;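 also: fluorescence intensity change per second fitted from 20 to 320 s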). As to conditions: Recombinant KvBeta, NADPH fluorescence decrease slope, 10 min; at 10 µM; stronger effect = lower value.
Experiment [6] deals with Alpha-2C adrenergic receptor (Homo sapiens) (UniProt P18825). The experiment is described as follows: modulators of alpha2C/GIRK thallium flux, primary screen, cell-based, HEK293 alpha2C/GIRK1/2 (AID 624;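 active = fluorescence slope after compound addition differing from the mean of all screened samples at 99.7% confidence, in either direction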;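 also: slope of fluorescence ratio to pre-addition baseline per second over 15 to 24 s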). As to conditions: thallium flux BTC fluorescence, at 10 µM, actives lie on both sides.
Experiment [7] can be described thus: inhibitors of Sendai virus-induced IRF3 signaling, primary screen, TLR/RLR signaling modifier project, cell-based, Sendai virus stimulus, luciferase, 10K MLSCN set (AID 602276;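 active = inhibition at or above 50% at 10 µM; inactive = inhibition below 50%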;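 also: firefly luciferase from ISG56 promoter only with Renilla not read in this screen; 0% = Sendai virus plus DMSO and 100% = medium plus DMSO without virus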). To be noted: HEK293 RL24 IRF3 luciferase reporter, at 10 µM, stronger effect = higher value.
Experiment [8] can be described thus: inhibitors of poly I:C-induced TLR3 signaling, primary screen, cell-based, poly I:C stimulus, luciferase, 10K MLSCN set (AID 602277;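 active = inhibition of the reporter signal at or above 50%; inactive = inhibition below 50%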). To be noted: HEK293-TLR3 RL24 IRF3 luciferase reporter, at 10 µM, stronger effect = higher value. In general terms: Reporter assays use an easily measured gene product as a stand-in for the process of interest.

Alpha-2C adrenergic receptor (Homo sapiens), sequence (P18825 whole entry, looked up): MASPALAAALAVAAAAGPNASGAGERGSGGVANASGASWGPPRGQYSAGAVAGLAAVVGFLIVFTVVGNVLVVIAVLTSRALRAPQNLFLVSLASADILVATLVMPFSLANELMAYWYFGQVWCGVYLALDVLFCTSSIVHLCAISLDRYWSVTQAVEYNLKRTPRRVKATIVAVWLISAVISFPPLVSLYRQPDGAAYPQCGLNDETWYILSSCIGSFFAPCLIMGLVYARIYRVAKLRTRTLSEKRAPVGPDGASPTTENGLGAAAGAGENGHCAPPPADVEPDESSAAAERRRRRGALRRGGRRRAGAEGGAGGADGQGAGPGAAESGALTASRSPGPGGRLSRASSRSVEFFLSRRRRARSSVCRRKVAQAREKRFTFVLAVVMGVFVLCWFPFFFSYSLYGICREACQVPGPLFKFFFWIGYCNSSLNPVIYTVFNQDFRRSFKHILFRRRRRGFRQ
Voltage-gated potassium channel subunit beta-2 (Rattus norvegicus), sequence (P62483 whole entry, looked up): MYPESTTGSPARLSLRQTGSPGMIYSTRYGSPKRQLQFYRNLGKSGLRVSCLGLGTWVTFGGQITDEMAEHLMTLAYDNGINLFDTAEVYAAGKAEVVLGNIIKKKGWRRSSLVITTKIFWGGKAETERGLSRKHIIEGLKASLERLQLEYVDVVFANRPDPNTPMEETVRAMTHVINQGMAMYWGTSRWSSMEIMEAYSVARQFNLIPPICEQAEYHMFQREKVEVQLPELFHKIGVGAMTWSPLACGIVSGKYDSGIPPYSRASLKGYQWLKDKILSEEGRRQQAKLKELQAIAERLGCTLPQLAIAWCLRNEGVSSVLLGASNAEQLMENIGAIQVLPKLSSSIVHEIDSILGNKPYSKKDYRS

As for `COc1ccc(CNCC(=O)Nc2cc(C)nn2-c2nc(C)cc(C)n2)cc1OC`, the cell count in experiment [1] is 431. In addition, the inhibition in experiment [1] was 6.7% (inactive); in experiment [3] it was -481% (inactive); in experiment [7], 21.1% (inactive); in experiment [8], 32.1% (inactive). Also, the inhibition of aggregation in experiment [2] is -0.4% (inactive). Moreover, the values for the nuclei count in experiment [2] and in experiment [3] were 104% and 152%, respectively. Also, the fluorescence slope in experiment [4] is -0.497 (inactive). The NADPH fluorescence slope in experiment [5] is -2.4e-05 (inactive). In addition, the slope in experiment [6] was 0.00701 (inactive).
`O=C(OCCN1C(=O)c2ccccc2C1=O)c1ccc(S(=O)(=O)N2CCCCCC2)cc1`: the cell count in experiment [1] was determined as 390. The inhibition in experiment [1] was -9.2% (inactive); in experiment [3], -10.3% (inactive); in experiment [7], 19.6% (inactive); in experiment [8], 12.1% (inactive). Also, in experiment [2], the inhibition of aggregation is -7.2% (inactive). The results for the nuclei count in experiment [2] and in experiment [3] were 95.1% and 108%, respectively. In experiment [4], the fluorescence slope is -0.605 (inactive). The NADPH fluorescence slope in experiment [5] was -2.9e-05 (inactive). In experiment [6], the slope was 0.00625 (inactive).
Take `COc1ccc(C(=O)Nc2nncs2)c(OC)c1`: in experiment [1], the cell count amounted to 746. Moreover, the inhibition in experiment [1] is 7.5% (inactive); in experiment [3], -98.6% (inactive); in experiment [7] it was -22.9% (inactive); in experiment [8], -48.7% (inactive). Further, the inhibition of aggregation in experiment [2] is -7.4% (inactive). In addition, the nuclei count in experiment [2] was determined as 27%; in experiment [3], 111%. Also, in experiment [4], the fluorescence slope was -0.631 (inactive). For the same compound, in experiment [5], the NADPH fluorescence slope is 3.8e-06 (inactive). Moreover, in experiment [6], the slope is 0.00588 (inactive).
Regarding `N#Cc1nc(-c2ccco2)oc1NCc1ccco1`, in experiment [1], the cell count turned out to be 658. For the same compound, the inhibition in experiment [1] was -9.1% (inactive); in experiment [3] it was -12.2% (inactive); in experiment [7], -2.68% (inactive); in experiment [8], -30.9% (inactive). Besides, in experiment [2], the inhibition of aggregation is -10.1% (inactive). Further, the nuclei count in experiment [2] worked out at 120%; in experiment [3], 98.2%. Further, in experiment [4], the fluorescence slope is -0.375 (inactive). Besides, in experiment [5], the NADPH fluorescence slope was 5.2e-05 (inactive). For the same compound, the slope in experiment [6] is 0.00582 (inactive).
Take `Cc1ccc(S(=O)(=O)N2CCC(C(=O)N3CCC[C@H]3C(=O)NCc3ccccc3)CC2)cc1`: the cell count in experiment [1] came out at 340. For the same compound, the inhibition is 3.6% (inactive) in experiment [1], -35% (inactive) in experiment [3], 13.5% (inactive) in experiment [7] and 23.1% (inactive) in experiment [8]. The inhibition of aggregation in experiment [2] is -6.4% (inactive). For the same compound, the nuclei count was found to be 108% in experiment [2] and 133% in experiment [3]. For the same compound, the fluorescence slope in experiment [4] is -0.453 (inactive). The NADPH fluorescence slope in experiment [5] is 8.3e-05 (inactive). For the same compound, the slope in experiment [6] was 0.00735 (inactive).
In the case of `O=C(COC(=O)C1CC2C=CC1C2)Nc1ccc2c(c1)OC(F)(F)O2` (stereo not drawn), the cell count in experiment [1] stood at 434. The inhibition in experiment [1] is 9.3% (inactive); in experiment [3], 11.1% (inactive); in experiment [7] it was 15.9% (inactive); in experiment [8], 20.1% (inactive). The inhibition of aggregation in experiment [2] is 13.3% (inactive). Besides, the nuclei count in experiment [2] amounted to 89.2%; in experiment [3] it was 91.8%. Also, the fluorescence slope in experiment [4] was -0.437 (inactive). The NADPH fluorescence slope in experiment [5] was -6.4e-05 (inactive). Further, the slope in experiment [6] is 0.00772 (inactive).
For the compound `CC(=O)c1c(C)oc2ccc(NS(=O)(=O)c3ccc(O)c(C(=O)O)c3)cc12`, the cell count in experiment [1] was determined as 380. The inhibition is 8.9% (inactive) in experiment [1], -5.6% (inactive) in experiment [3], 7.79% (inactive) in experiment [7] and 19.3% (inactive) in experiment [8]. Further, in experiment [2], the inhibition of aggregation was -7.5% (inactive). Also, the nuclei count in experiment [2] came to 108%; in experiment [3] it was 112%. The fluorescence slope in experiment [4] is -0.576 (inactive). In experiment [5], the NADPH fluorescence slope was -2.5e-05 (inactive). In addition, the slope in experiment [6] was 0.00663 (inactive).
For `CCCC(=O)Nc1cccc(NC(=O)CN2CCN(c3ccccc3OC)CC2)c1`, the cell count in experiment [1] was determined as 693. Besides, the inhibition in experiment [1] is -15.2% (inactive); in experiment [3], -61.4% (inactive); in experiment [7], -1.32% (inactive); in experiment [8] it was 11.7% (inactive). In addition, in experiment [2], the inhibition of aggregation was 17.6% (inactive). Further, the values for the nuclei count in experiment [2] and in experiment [3] were 98.8% and 104%, respectively. In addition, the fluorescence slope in experiment [4] is -0.481 (inactive). Besides, the NADPH fluorescence slope in experiment [5] was -4.6e-05 (inactive). Moreover, the slope in experiment [6] was 0.00587 (inactive).
For the compound `O=C(CSc1nnc(-c2c[nH]c3ccccc23)o1)N(Cc1ccccc1)c1ccc(F)cc1`, the cell count in experiment [1] worked out at 295. For the same compound, the inhibition in experiment [1] was -6.1% (inactive); in experiment [3], -20.3% (inactive); in experiment [7], -15.4% (inactive); in experiment [8] it was -35.1% (inactive). Also, the inhibition of aggregation in experiment [2] was 1% (inactive). The nuclei count in experiment [2] is 95.3%; in experiment [3], 119%. Also, the fluorescence slope in experiment [4] was -0.6 (inactive). Moreover, the NADPH fluorescence slope in experiment [5] was -2.1e-05 (inactive). Further, in experiment [6], the slope is 0.00713 (inactive).
`CCOC(=O)c1sc(NC(=O)CSc2nnc3c4ccccc4n(CC)c3n2)nc1C`: in experiment [1], the cell count is 478. The inhibition in experiment [1] is 1.6% (inactive); in experiment [3], -6.3% (inactive); in experiment [7] it was -6.56% (inactive); in experiment [8] it was 7.93% (inactive). Moreover, in experiment [2], the inhibition of aggregation was 6.7% (inactive). Further, the nuclei count in experiment [2] came out at 106%; in experiment [3], 110%. Besides, the fluorescence slope in experiment [4] was -0.333 (inactive). Also, in experiment [5], the NADPH fluorescence slope was -1.9e-05 (inactive). In addition, the slope in experiment [6] was 0.00568 (inactive).
With `CCc1ccc(N2CC34C=CC(O3)C(C(=O)OC)C4C2=O)cc1` (stereo not drawn), in experiment [1], the cell count is 535. For the same compound, the inhibition in experiment [1] was 4% (inactive); in experiment [3], -7.9% (inactive); in experiment [7], 7.96% (inactive); in experiment [8], 30.4% (inactive). Moreover, the inhibition of aggregation in experiment [2] is 11.3% (inactive). For the same compound, the values for the nuclei count in experiment [2] and in experiment [3] were 85.3% and 101%, respectively. Besides, in experiment [4], the fluorescence slope is -0.589 (inactive). In addition, the NADPH fluorescence slope in experiment [5] is 6.6e-06 (inactive). The slope in experiment [6] is 0.00784 (inactive).
On to `COc1ccc(OCCOC(=O)c2cccs2)cc1`, for which the cell count in experiment [1] is 367. Besides, the inhibition in experiment [1] is 14.9% (inactive); in experiment [3] it was -11.5% (inactive); in experiment [7], -2.79% (inactive); in experiment [8], 4.6% (inactive). Moreover, in experiment [2], the inhibition of aggregation was -30.1% (inactive). Also, the nuclei count in experiment [2] is 100%; in experiment [3] it was 112%. In addition, the fluorescence slope in experiment [4] was -0.604 (inactive). Also, the NADPH fluorescence slope in experiment [5] was 7.3e-06 (inactive). Also, the slope in experiment [6] is 0.00778 (inactive).
Take `CCN(CC)S(=O)(=O)c1cccc(-c2nnc(SCC(N)=O)n2CCc2ccccc2)c1`: the cell count in experiment [1] turned out to be 635. For the same compound, the inhibition in experiment [1] was -4.4% (inactive); in experiment [3] it was -32.3% (inactive); in experiment [7], 7.68% (inactive); in experiment [8], 11.1% (inactive). In addition, the inhibition of aggregation in experiment [2] is -2.2% (inactive). The nuclei count was found to be 105% in experiment [2] and 125% in experiment [3]. Also, the fluorescence slope in experiment [4] is -0.592 (inactive). In addition, in experiment [5], the NADPH fluorescence slope was -8.5e-06 (inactive). Besides, in experiment [6], the slope is 0.00663 (inactive).

The inhibition is the relative decrease from the control value, in per cent.
